Measured values as given in PubChem BioAssay (NCATS).
Results filed as inconclusive are left out. Calls of active or inactive are those of the source. The call rests on the fitted dose curve; in most records, active means well fitted curve in the direction sought with a large enough effect; inconclusive means small, poorly fitted or top-dose-only effect, or another doubt; inactive means no such curve, though single readings can be large; an effect the other way counts as inactive or inconclusive. Square brackets hold non-standard residues; d marks the D form. Peptide text beside a SMILES is read from it. Ala(indol-2-yl) = N[C@@H](Cc1cc2ccccc2[nH]1)C(=O)O; Aib = CC(C)(N)C(=O)O

Columns and labels:
[1] = biological target: Cellular tumor antigen p53 (Homo sapiens) (UniProt P04637); assay: Primary qHTS for small molecule compounds that upregulate eGFP-tagged delta133p53alpha (in N-terminal) cells. (AID 2060322); conditions: NCI-H358 eGFP-delta133p53alpha fluorescence, 24 h; activation: hits give high values;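 further: series mostly up to about 56 µM; 0% = DMSO vehicle and 100% = reference activator; nearly all actives have a fitted effect of over 75% in size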
Summary of the method: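 NCI-H358 cells pre-induced 24 h with 10 ng/ml doxycycline to express N-terminal eGFP-delta133p53alpha, then dosed 24 h at 37C without doxycycline; fixed, Hoechst-stained, GFP intensity by laser scanning cytometry, normalized to DMSO (0%) and 57.5 uM 5-azacytidine (100%).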

[2] = biological target: Aldehyde dehydrogenase, mitochondrial (Homo sapiens) (UniProt P05091); assay: qHTS for Inhibitors of the Aldehyde Dehydrogenase Family (ALDH2) Primary screen (AID 2061308);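 further: plate controls were vehicle for no effect and reference inhibitor for full effect; nearly all actives have a fitted effect of over 55% in size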
[3] = biological target: Retinaldehyde dehydrogenase 3 (Homo sapiens) (UniProt P47895); assay: qHTS for Inhibitors of the Aldehyde Dehydrogenase Family (ALDH1A3) Primary screen (AID 2061315);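 further: plate controls were DMSO vehicle for no effect and reference inhibitor for full effect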

Chain of Cellular tumor antigen p53 (Homo sapiens) (P04637 whole entry, looked up): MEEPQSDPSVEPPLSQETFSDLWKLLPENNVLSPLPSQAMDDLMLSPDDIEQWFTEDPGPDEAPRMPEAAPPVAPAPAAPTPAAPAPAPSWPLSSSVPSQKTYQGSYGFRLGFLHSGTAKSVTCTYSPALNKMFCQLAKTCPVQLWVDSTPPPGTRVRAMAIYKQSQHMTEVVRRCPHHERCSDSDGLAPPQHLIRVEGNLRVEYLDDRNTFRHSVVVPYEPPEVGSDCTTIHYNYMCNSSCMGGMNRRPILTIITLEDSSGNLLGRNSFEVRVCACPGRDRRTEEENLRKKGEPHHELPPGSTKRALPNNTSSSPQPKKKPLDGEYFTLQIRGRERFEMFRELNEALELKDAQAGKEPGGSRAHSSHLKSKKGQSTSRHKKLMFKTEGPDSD

CCC1C2CC3C4N(C)c5ccccc5C45CC(C2C5O)N3C1O (configuration not stated)
inactive: activation [1] 9.82% | Potency [2] | Potency [3]

CCOC(=O)c1ccnc2cc(C(OCCN3CCCCC3)c3ccccc3Cl)sc12 (configuration not stated)
inactive: activation [1] -5.67% | Potency [2] | Potency [3]

COCC(C(=O)OC1CC2CCC(C1)N2C)c1ccccc1 (configuration not stated)
inactive: activation [1] 4.33% | Potency [2] | Potency [3]

Cc1cccc(NC(=O)c2ccc(C(F)(F)F)cc2C(=O)O)n1
inactive: activation [1] 1% | Potency [2] | Potency [3]

C=CCN1CCC2(C)c3cc(O)ccc3C[C@H]1[C@H]2C
inactive: activation [1] -5% | Potency [2] | Potency [3]

C/C=C1/CN2CC[C@]34C(=Nc5ccc(OC)cc53)C2C[C@@H]1C4(CO)C(=O)OC (some centres not stated)
inactive: activation [1] -9.16% | Potency [2] | Potency [3]

CC(C)(NC(=O)[C@@H](N)Cc1ccc(O)cc1)C(=O)N[C@@H](Cc1cc2ccccc2[nH]1)C(=O)N[C@@H](Cc1ccccc1)C(=O)O (H-Y[Aib][Ala(indol-2-yl)]F-OH)
inactive: activation [1] 7% | activity change, negative = inhibition [2] -1.78% [at 11.2 µM] | activity change, negative = inhibition [3] -10.2% [at 11.2 µM]

CCN1C[C@]2(COC)[C@H](O)C[C@H](OC)[C@]34[C@@H]5C[C@]6(O)[C@H](OC(=O)c7ccccc7)[C@@H]5[C@@](O)([C@H]([C@H](OC)[C@H]23)[C@@H]14)[C@@H](O)[C@@H]6OC
inactive: activation [1] 10.3% | Potency [2] | Potency [3]

COc1ccc2c3c4n(c2c1)[C@@H](C=C(C)C)OOC(C)(C)C[C@@H]4N1C(=O)[C@@H]2CCCN2C(=O)[C@]1(O)[C@H]3OCC=C(C)C
inactive: activation [1] 15.3% | Potency [2] | Potency [3]
